Data as given in PubChem BioAssay (NCI).
Where “and” joins values, the source holds several entries; their conditions need not be identical. Equal entries are not always repeated. About 83,000 compounds went through this panel and 20% of them were active in at least one assay; those are over-represented in the sample as a whole.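 How to read the values: 0–100, growth inhibition (40 = 60% inhibited); 0, no net growth; -100 to 0, cell death (-40 = 40% of starting cells died; -100 = all dead).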 A number with no mark means an inactive call. Calls of active or inactive are those of the source. How the source made its calls: active means growth percent below 10; inactive means the rest.

These compounds were tested on MALME-3M melanoma (assay: NCI-60 one-dose screen, 48 h (100 = growth as untreated, 0 = no growth, -100 = all killed)). Conditions: 10 µM unless noted.

Compound	growth
S=c1nn[nH]n1C1CCCCC1	95.8%
CCCC(=O)Oc1ccc(CC)cc1	104%
CC(CN(C)C)CN1c2ccccc2Sc2ccccc21 (stereo unspecified)	81.7% and 101% and 95.8%
O=S(=O)(O)c1ccc2cc(O)ccc2c1	101%
C(#CCN1CCOCC1)CCCN1CCOCC1	117% and 88.9%
COc1cc(Cl)ccc1C	93.7%
Clc1ccc(/C=C/c2ccc3ccccc3n2)cc1	62.3% and 89.8% and 77.1%
CCC(C)(O)CCC(C)(O)CC (stereo unspecified)	93.6%
CC1(C)CC(=O)NC1=O	102%
Cc1ccc(NC(=S)N/C=C(\c2ccccc2)S(=O)Cc2ccccc2)c(C)c1 (stereo unspecified)	106%
COC(=O)c1ccccc1Cl	95%
N#Cc1c(N)nc2c(c(-c3ccc(Cl)cc3)nn2-c2ccccc2)c1C#N	105% [100 µM]
Cn1c(-c2ccccc2)cc(=O)cc1-c1ccccc1	122%
CC(C)(C)C1CCC(=NO)CC1 (stereo unspecified)	103%
CC1=CC(=O)c2cccc(NC3=NCCO3)c21	93.4%
CCOC(C)=N	177%
O=C(N=C1C(=O)C2(CCCCC2)C2(N=C(c3ccccc3)OC2=O)C12CCCCC2)c1ccccc1 (stereo unspecified)	77.6%
Cc1ccc2cccc([N+](=O)[O-])c2n1	99.1% and 108%
CCOc1ccc(/C=C\C(=O)O)cc1	105%

Compound	growth
O=C(Nc1ccccc1)OCC(CN1CCCCC1)OC(=O)Nc1ccccc1 (stereo unspecified)	90.8% and 109%
CSc1nc(N)c(N)c(N)n1	96.6%
O=C(O)c1cc(=O)[nH]c(=O)[nH]1	89.1% and 116%
C/C=C/C(=O)OCCCCCCCCCCCC	111%
CCOC(=O)C1=CC(=O)CC(C)(C)O1	112% and 110%
CCN(CC)CCO/N=C1\CC(c2ccc(OC)c(OC)c2)Oc2ccccc21 (stereo unspecified)	107%
NC1=NC(c2ccccc2)N=C(Nc2ccccc2)N1 (stereo unspecified)	84.9% and 53.8%
Cc1cnc(N)s1	98.1%
CC1=CC(=O)C=CC1=Nc1ccc(N(C)C)cc1	112% and 66.4%
C#CCOC(=O)C(N)CS (stereo unspecified)	96.6%
O=C(O)c1ccc2c3ccc(C(=O)O)c4c(C(=O)O)ccc(c5ccc(C(=O)O)c1c25)c43	86.7%
COc1ccc2nccc(Cl)c2c1	103%
COC(=O)c1nc(N)nc(C(=O)OC)c1C(=O)c1cccc2ccccc12	103%
C/C(CC(C)C)=N/NC(N)=S	81.4%
Cc1c(Cl)c(C)c(Cc2c(C)c(Cl)c(C)c(Cl)c2O)c(O)c1Cl	-3.69% (active)
CCCC(=O)Oc1ccc2ccccc2c1	111%
CCOC(=N)c1ccc(C(=N)OCC)cc1	106%
COc1ccc(/C=C/C(=O)O)cc1OC	103% and 122%
CCCC(=O)OCC(COC(=O)CCC)OC(=O)CCC	107%

The compounds below were run on MDA-MB-231 breast in the same assay as above. Conditions: 10 µM unless noted.

Compound	growth
S=c1nn[nH]n1C1CCCCC1	116%
CCCC(=O)Oc1ccc(CC)cc1	111%
CC(CN(C)C)CN1c2ccccc2Sc2ccccc21 (stereo unspecified)	62% and 90%
O=S(=O)(O)c1ccc2cc(O)ccc2c1	108%
C(#CCN1CCOCC1)CCCN1CCOCC1	96.7% and 106%
COc1cc(Cl)ccc1C	85.9%
Clc1ccc(/C=C/c2ccc3ccccc3n2)cc1	31% and 80.1% and 84%
CCC(C)(O)CCC(C)(O)CC (stereo unspecified)	109%
CC1(C)CC(=O)NC1=O	106%
Cc1ccc(NC(=S)N/C=C(\c2ccccc2)S(=O)Cc2ccccc2)c(C)c1 (stereo unspecified)	104%
COC(=O)c1ccccc1Cl	111%
N#Cc1c(N)nc2c(c(-c3ccc(Cl)cc3)nn2-c2ccccc2)c1C#N	98% [100 µM]
Cn1c(-c2ccccc2)cc(=O)cc1-c1ccccc1	88.8%
CC(C)(C)C1CCC(=NO)CC1 (stereo unspecified)	104%
CC1=CC(=O)c2cccc(NC3=NCCO3)c21	102%
CCOC(C)=N	106%
O=C(N=C1C(=O)C2(CCCCC2)C2(N=C(c3ccccc3)OC2=O)C12CCCCC2)c1ccccc1 (stereo unspecified)	74.4%
Cc1ccc2cccc([N+](=O)[O-])c2n1	107% and 104%
CCOc1ccc(/C=C\C(=O)O)cc1	108%

Compound	growth
O=C(Nc1ccccc1)OCC(CN1CCCCC1)OC(=O)Nc1ccccc1 (stereo unspecified)	30.7% and 79.2%
CSc1nc(N)c(N)c(N)n1	97.6%
O=C(O)c1cc(=O)[nH]c(=O)[nH]1	97.2% and 96.3%
C/C=C/C(=O)OCCCCCCCCCCCC	93.2%
CCOC(=O)C1=CC(=O)CC(C)(C)O1	114% and 106%
CCN(CC)CCO/N=C1\CC(c2ccc(OC)c(OC)c2)Oc2ccccc21 (stereo unspecified)	101%
NC1=NC(c2ccccc2)N=C(Nc2ccccc2)N1 (stereo unspecified)	101% and 74.6%
Cc1cnc(N)s1	91.6%
CC1=CC(=O)C=CC1=Nc1ccc(N(C)C)cc1	87.1%
C#CCOC(=O)C(N)CS (stereo unspecified)	84.2%
O=C(O)c1ccc2c3ccc(C(=O)O)c4c(C(=O)O)ccc(c5ccc(C(=O)O)c1c25)c43	88.2%
COc1ccc2nccc(Cl)c2c1	102%
COC(=O)c1nc(N)nc(C(=O)OC)c1C(=O)c1cccc2ccccc12	105%
C/C(CC(C)C)=N/NC(N)=S	100%
Cc1c(Cl)c(C)c(Cc2c(C)c(Cl)c(C)c(Cl)c2O)c(O)c1Cl	2.41% (active)
CCCC(=O)Oc1ccc2ccccc2c1	95.8%
CCOC(=N)c1ccc(C(=N)OCC)cc1	96.3%
COc1ccc(/C=C/C(=O)O)cc1OC	100% and 108%
CCCC(=O)OCC(COC(=O)CCC)OC(=O)CCC	109%
